Compound activity (PubChem)
Mtb UGM inh: Mtb UDP-galactopyranose mutase inhibition. purified UGM, fluorescence polarization probe displacement. 320,000 compounds, 0.06% hits. P9WIQ1. inhibition, % at 10 µM; in the data active = inhibition above about 10%, passing the limit was not always enough
Target sequence (P9WIQ1 whole entry, looked up): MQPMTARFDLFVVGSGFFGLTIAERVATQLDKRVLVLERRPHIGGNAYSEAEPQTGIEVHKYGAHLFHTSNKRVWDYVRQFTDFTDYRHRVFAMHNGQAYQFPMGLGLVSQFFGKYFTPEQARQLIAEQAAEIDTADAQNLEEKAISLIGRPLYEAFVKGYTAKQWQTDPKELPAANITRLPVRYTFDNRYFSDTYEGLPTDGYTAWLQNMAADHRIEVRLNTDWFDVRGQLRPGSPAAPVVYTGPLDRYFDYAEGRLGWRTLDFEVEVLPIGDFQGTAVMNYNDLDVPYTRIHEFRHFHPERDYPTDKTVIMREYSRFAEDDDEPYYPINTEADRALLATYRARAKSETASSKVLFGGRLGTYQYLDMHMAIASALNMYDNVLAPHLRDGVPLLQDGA
TcdB GH inh: blocks C. difficile toxin B glycohydrolase activity | TcdB glycohydrolase enzymatic assay, plate reader | inhibition, % at 9.99 µM | 350,000 compounds, 0.24% hits | AID 652162; in the data active = inhibition above about 10%
Rv3671c protease: inhibitors of M. tuberculosis serine protease Rv3671c. 320,000 compounds, 0.048% hits. AID 2606. P9WHR9. inhibition, % at 5.96 µM; in the data active = inhibition above about 38%;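 note: extracellular domain of Rv3671c used as enzyme; 0% = enzyme with DMSO and 100% = no enzyme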
Mtb betalactam: beta-lactam sensitization of Mtb H37Rv; inhibition, % at 25 µM; 330,000 compounds, 0.27% hits; M. tuberculosis H37Rv growth with meropenem, percent inhibition; call rule not given here;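 note: growth measured after seven days incubation then overnight dye step; 0% = bacteria only wells and 100% = bacteria with antibiotic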
RecA intein inh: Mtb RecA intein splicing inhibition. P9WHJ3. cell-free RecA intein splicing, fluorescence. inhibition, % (concentration not given with the values). 290,000 compounds, 0.75% hits; in the data active = inhibition above about 30%;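 note: 0% = vehicle wells and 100% = reference inhibitor control wells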
MazF activator: activators of E. coli MazEF toxin-antitoxin RNase. P0AE70. FAM/BHQ RNA-DNA oligo cleavage fluorescence, 5 h. activation, % at 20 µM. 350,000 compounds, 0.32% hits. AID 504720; in the data active = activation above about 50%
Target sequence (P0AE70 whole entry, looked up): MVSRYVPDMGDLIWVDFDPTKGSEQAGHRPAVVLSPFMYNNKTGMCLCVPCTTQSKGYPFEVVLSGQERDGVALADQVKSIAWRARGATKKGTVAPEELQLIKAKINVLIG
The depositor's hits bear a star; / = not tested or not shown; ! = a repeat was not active. Compounds with a hit are over-represented: about 0.97% of the library has one in this group of screens.

SMILES	Mtb UGM inh	TcdB GH inh	Rv3671c protease	Mtb betalactam	RecA intein inh	MazF activator
c1ccc(OCCSc2nnc3sc4ccccc4n23)cc1	2.5	12.2*	-3.9	15.8	3.3	-3.2
CCC(=O)Nc1ccc2c(c1)C(=O)N(C)C[C@@H](OC)[C@@H](C)CN(Cc1ccccc1OC)[C@@H](C)CO2	/	-18.1	/	/	/	/
O=c1[nH][nH]c(C(F)(F)F)c1C=Nc1ccccc1	0.9	/	5.6	-5.9	/	0.9
CCOC(=O)c1ccc(N=c2sc(C(=O)OC)cc(=O)n2CCCN2CCOCC2)cc1	0.5	11.0*!	4.0	98.4	1.2	8.6
O=C(c1ccccc1)N1CCC2CCN(CCc3ccccc3)CC21 (configuration not stated)	/	-3.4	/	/	/	/
CCC(C)NC(=O)CSc1nnc(-c2cc(-c3cccs3)nc3ccccc23)o1 (configuration not stated)	1.5	/	-11.1	-4.0	-6.3	-11.5
COC(CN(C(=O)CCl)C(C(=O)NC1CCCCC1)c1ccc(C)cc1)OC (configuration not stated)	0.1	/	-5.2	-4.5	31.6*	0.5
Cc1ccc(-c2ccc(/C=C(\C#N)C(=O)Nc3cc(C)nn3-c3ccccc3)o2)cc1	48.2*	/	2.8	-13.6	-97.2	/
N#Cc1ncc(-c2ccc3c(c2)OCCOCCOCCOCCOCCO3)nc1C#N	0.5	/	-3.4	100.0	44.1*	3.2
COc1cc(OC)cc(C(=O)NNC(=O)CN2C(=O)NC(C)(c3ccc(C)cc3)C2=O)c1 (configuration not stated)	-0.9	14.1*	2.4	0.2	1.3	4.3
CCCNC(=O)C[C@H]1CC[C@H]2[C@@H](COc3ccc(NC(=O)c4ccc(Cl)cc4)cc3C(=O)N2C)O1	/	0.0	/	/	/	/
COc1ccc(C=C2NC(=S)NC2=O)cc1	/	0.5	/	/	/	7.2
COc1ccc(C2=NS(=O)(=O)N(C)C(C(=O)NCc3ccc4c(c3)OCO4)=C2)cc1	-2.2	100.5*	2.1	-0.8	3.1	0.2
CC1CCN(CCCNC(=O)c2coc3nc4ccccc4nc23)CC1	-5.2	/	-1.2	-5.8	-20.4	5.9
COc1ccc(CN(C)C(=O)c2cccc(Oc3ccccc3)c2)c(OC)c1OC	-1.0	-1.1	-6.5	1.8	8.2	54.9*
NC(=O)COC(=O)C1c2ccccc2Oc2ccccc21	2.9	1.3	-1.5	8.1	2.1	-2.4
CC1Nc2ncnc(N3CCN(c4ccccc4)CC3)c2N(Cc2ccc(Cl)cc2)C1=O (configuration not stated)	-0.4	1.0	-1.4	93.4	1.4	-6.7
O=C(C1CC1)N1CC(=O)N2[C@H](CO)[C@@H](c3ccc(C#CC4CCCC4)cc3)[C@@H]2C1	/	1.7	/	/	/	/
COC(=O)/C=C1\C(=O)N(c2nc3ccccc3s2)C(=S)N1c1ccc(F)cc1	2.6	1.0	-5.8	4.9	-4.0	57.7*
COC(=O)C[C@H]1CC[C@@H]2[C@H](COc3ccc(NS(=O)(=O)c4cccc(F)c4)cc3C(=O)N2C)O1	/	-0.3	/	/	/	/
COc1ccc(C2C(C#N)=C(N)Oc3c2c(C)nn3-c2ccccc2)cc1Cn1nc(C)c([N+](=O)[O-])c1C (configuration not stated)	2.0	/	10.5	0.4	53.6*	-1.5
Cc1ccc(S(=O)(=O)Nc2ccc3c(c2)C(=O)N([C@H](C)CO)C[C@H](C)[C@@H](CN(C)S(=O)(=O)c2c(C)noc2C)OCCCC[C@H](C)O3)cc1	/	-2.9	/	/	/	/
COc1ccc(C(=O)Nc2ccc3c(c2)C(=O)N(C)[C@@H]2CC[C@H](CC(=O)NCC4CC4)O[C@H]2CO3)cc1	/	16.3*	/	/	/	/
CCN(CC)S(=O)(=O)c1cc(NC(=O)Cn2ncc(Cl)c(Cl)c2=O)ccc1C	-0.7	0.5	-6.2	-2.6	51.5*	4.2
CCOc1ccc(/C(CCC(=O)O)=N/NC(=O)c2cccc(S(=O)(=O)Nc3ccccc3OC)c2)cc1	11.3*	0.4	-9.7	-12.4	/	-7.1
SMILES	Mtb UGM inh	TcdB GH inh	Rv3671c protease	Mtb betalactam	RecA intein inh	MazF activator
Cc1ccc(OCC(=O)NN2C(=O)c3ccccc3C2=O)cc1	6.7	1.7	-7.7	-5.1	1.7	12.8
CCn1nc(-c2ccccc2)nc2c(=O)n(C)c(=O)nc1-2	7.0	/	-176.7	98.5	94.5*	-82.3
COC(=O)/C=C/C(=O)Nc1ccc(O)c(Cl)c1	-0.4	31.0*	6.6	-12.8	7.3	5.8
COc1ccc(NC(=O)Nc2ccc3c(c2)CC(=O)N([C@@H](C)CO)C[C@H](C)[C@H](CN(C)S(C)(=O)=O)O3)cc1	/	-0.7	/	/	/	/
S=C(Nc1ccc(Cl)cc1)N1CCN(C2CCCCC2)CC1	0.8	/	4.7	-12.7	3.6	-4.5
Fc1ccc(Oc2ccc3nnc(C(F)(F)F)n3n2)cc1	-1.4	0.3	7.3	3.7	-0.2	2.8
CSc1nc(-c2ccc(Cl)cc2Cl)[nH]c(=O)c1C#N	1.7	12.6*	6.2	7.6	-2.3	-2.6
C/C(CC(=O)NCc1ccco1)=N\NC(=O)c1ccc([N+](=O)[O-])cc1Cl	0.0	-0.6	-0.9	-9.6	69.5*	6.8
CC(/C=N/n1c(-c2ccncc2)n[nH]c1=S)=C\c1ccco1	-1.5	19.5*	4.1	-2.4	1.4	0.9
C[C@H]1CN([C@@H](C)CO)C(=O)c2cc(-c3cccc(C(=O)N(C)C)c3)cnc2O[C@H]1CN(C)S(=O)(=O)c1ccc(F)cc1	/	0.8	/	/	/	/
COc1ccccc1NS(=O)(=O)c1cccc(C(=O)N/N=C/c2ccc(OCC(=O)O)cc2)c1	1.0	1.4	-2.9	8.1	-0.1	8.0
COc1ccc(C(=O)COC(=O)c2ccc(OC)c(OC)c2)cc1OC	-1.4	41.9*	2.0	-2.5	0.2	11.8
CC(C)CNC(=O)c1c(N)n(Cc2ccc3c(c2)OCO3)c2nc3ccccc3nc12	0.3	/	-87.0	-1.4	55.0*	-3.1
CN1OC[C@@H]2CN(C(=O)C(C)(C)C)[C@H](c3cccc(N4CCOCC4)c3)C[C@@H]21	/	0.0	/	/	/	13.3
COc1cccc(CN(C)C(=O)c2cccc(S(=O)(=O)NCc3ccccc3)c2)c1OC	0.6	0.1	-0.3	-2.7	0.2	6.0
CC(C)c1[nH]nc2c1C(C(C)C)C(C#N)=C(N)O2 (configuration not stated)	-2.0	/	2.0	0.3	5.6	3.1
CCN(CC)c1ccc(C=NNc2ccc([N+](=O)[O-])cn2)cc1	/	0.4	/	/	/	75.5*
O=c1[nH]c(N/N=C/c2ccc(O)cc2)nc2ccccc12	0.1	8.8	4.9	-0.2	-4.4	51.0*
N#CC1=C(N)Oc2n[nH]c(-c3cccs3)c2C1C1CCCCC1 (configuration not stated)	1.3	/	-14.8	-7.4	18.8	-5.4
COc1ccc(N2C(=O)CSC23C(=O)N2c4c(cccc43)C(C)=CC2(C)C)cc1 (configuration not stated)	-0.9	3.4	-8.6	0.9	33.3*	-7.5
Cc1cc(C=C2C(=O)c3ccccc3C2=O)c(C)n1-c1ccc(C(=O)O)cc1	-1.7	26.7*	-12.8	2.0	3.0	-11.6
O=C(C[C@@H]1CC[C@@H]2[C@H](COC[C@@H](O)CN2Cc2cccc(-c3ccncc3)c2)O1)N1CCCCC1	/	-1.4	/	/	/	/
